Measurements taken from PubChem BioAssay (NCI).
Compounds without any hit were thinned out: in the full panel of roughly 79,000, 15% have a hit. No stated cut-off is given here; in the data, active means growth inhibition above about 70%; inactive means the rest.

Experiments:
[1] = NCI Yeast Anticancer Drug Screen. Data for the rad50 strain (AID 155);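 further: 0% = growth of vehicle-only cultures of the same strain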; settings: S. cerevisiae rad50 strain growth inhibition; at 50.0 µM; hits give high values
Procedure, shortened: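 Cells are treated with compound, grown, and their growth is then scored against vehicle-only cultures of the same repair-deficient yeast strain.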

[2] = NCI Yeast Anticancer Drug Screen. Data for the mec2-1 strain (AID 157); settings: S. cerevisiae mec2-1 strain, at 50.0 µM, hits give high values
Procedure, shortened: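 Yeast mec2-1 mutant treated with compound. Readout: growth inhibition vs vehicle controls.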

[3] = NCI Yeast Anticancer Drug Screen. Data for the sgs1 mgt1 strain (AID 161);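 further: 0% = growth of cultures given vehicle only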; settings: S. cerevisiae sgs1 mgt1 strain, at 50.0 µM, hits give high values
Procedure, shortened: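 Genetically altered yeast, compound exposure, growth inhibition relative to vehicle.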

[4] = NCI Yeast Anticancer Drug Screen. Data for the cln2 rad14 strain (AID 165);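 further: 0% = growth equal to vehicle treated cultures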; settings: S. cerevisiae cln2 rad14 strain, at 50.0 µM, hits give high values
Procedure, shortened: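 cln2 rad14 yeast strain; compound exposure; growth inhibition read vs vehicle controls.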

[5] = NCI Yeast Anticancer Drug Screen. Data for the bub3 strain (AID 167); settings: S. cerevisiae bub3 mutant strain, at 50.0 µM, hits give high values
Procedure, shortened: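 Part of a panel of yeast mutants defective in DNA damage repair or cell cycle regulation. Each strain is grown with compound, and inhibition is calculated relative to solvent-treated cultures.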

[6] = NCI Yeast Anticancer Drug Screen. Data for the mlh1 rad18 strain (AID 175); settings: S. cerevisiae mlh1 rad18 strain growth inhibition; at 50.0 µM; hits give high values
Procedure, shortened: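 Yeast w/ defined DNA-repair lesions; compound exposure; growth vs vehicle controls → % inhibition.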

Measured: growth inhibition

Cc1cc2nc3c(C(OC4OC(CO)C(O)C(O)C4O)C(O)CO)nn(-c4ccccc4)c3nc2cc1C (stereo not drawn)
inactive: [1] -23% | [2] -13.8% | [3] -35.1% | [4] 0.25% | [5] -26.9%

Cc1cccc(S(=O)(=O)c2ccccc2)c1
inactive: [1] 22.9% | [2] 34.1% | [3] -15.7% | [4] 13.1% | [5] 4.35%

O=S(=O)(OCC1CC2C=CC1C2)c1ccc(Br)cc1 (stereo not drawn)
inactive: [1] -15.6% | [2] 7.45% | [3] -3.7% | [4] 6.85% | [5] 54.9%

CCOC(=O)c1ccc(NC(=O)Nc2cc(Cl)ncn2)cc1
inactive: [1] 10.1% | [2] -6.55% | [3] 9.15% | [4] -22.9% | [5] 10.3%

Cc1ccc2nc(Nc3nc(C)cc(C)n3)[nH]c2c1
inactive: [1] -36.9% | [2] -31.6% | [3] -21.9% | [4] -0.3% | [5] -17.8%

NC(=O)N/N=C(\c1ccccc1)C1CCCCc2ccccc21 (stereo not drawn)
inactive: [1] 48.5% | [2] 20.6% | [3] 33.2% | [4] 9.95% | [5] 43% | [6] 48%

CC(=O)CC(=O)N1CCCCCC1
inactive: [1] -0.65% | [2] -16.9% | [3] 0.5% | [4] 11.8% | [5] -13.3%

O=[N+]([O-])c1ccc(C2SCc3nc4ccccc4n32)cc1 (stereo not drawn)
inactive: [1] 3.4% | [2] -14.2% | [3] 49.1% | [4] 15.2% | [5] 23.1%

CCOC(=O)Nc1ccc(C(=O)OCC)cc1
inactive: [1] 29.8% | [2] -15.1% | [3] 7.85% | [4] 8.1% | [5] -16.3%

O=c1n(-c2ccccc2)c(=O)n2n1C1C3C4C3C2C2(F)C4C12 (stereo not drawn)
inactive: [1] -6.95% | [2] 14.3% | [3] 19.9% | [4] 8.6% | [5] 7.75%

COc1cc(/C=C/C(=O)c2sc(-n3nc(-c4ccccc4)cc3-c3ccccc3)nc2C)ccc1O
inactive: [1] 6% | [2] -13.6% | [3] -34.4% | [4] 4.9% | [5] 26.4%

O=[N+]([O-])c1cccc(SNSc2cccc([N+](=O)[O-])c2)c1
inactive: [1] 29% | [2] 12.8% | [3] 8.4% | [4] -35.5% | [5] 9.8%

O=C1C2Nc3ccccc3N=C2OC1c1cccc([N+](=O)[O-])c1 (stereo not drawn)
inactive: [1] 16.3% | [2] 15.6% | [3] 22.9% | [4] 16.9% | [5] 20.6%

COc1ccc(C(Nc2ccccn2)c2cc(C(C)(C)C)cc(C(C)(C)C)c2O)cc1 (stereo not drawn)
inactive: [1] 43.6% | [2] -2.95% | [3] 9.45% | [4] 12.4% | [5] 41.9%

CN1COc2c3c(c4ccccc4c2C1)CN(C)CO3
inactive: [1] 7.1% | [2] 2.35% | [3] 1.2% | [4] -16.9% | [5] 6.35%

N#C/C(=C\C1CCCC([N+](=O)[O-])C1)C1CCC([N+](=O)[O-])CC1 (stereo not drawn)
inactive: [1] -0.55% | [2] 5.3% | [3] -7.15% | [4] -6.5% | [5] -5.05%

CC(=O)C1SCC[S+]1C (stereo not drawn)
inactive: [1] -19.8% | [2] -7.6% | [3] -10.6% | [4] 13.4% | [5] -9.2%

COc1ccc(C(=O)O)cc1
inactive: [1] 12.3% | [2] -19.8% | [3] -32.7% | [4] -41% | [5] -2.9%

Cn1c(=O)c2nc3c(=O)n(C)c(=O)n(CC(N)=O)c3nc2n(C)c1=O
inactive: [1] 28.2% | [2] -5.65% | [3] 14.9% | [4] 26.2% | [5] 12.1%

OC(c1ccccc1)C1CC2C=CC1C2 (stereo not drawn)
inactive: [1] 10.4% | [2] 3.9% | [3] 3.75% | [4] 3.05% | [5] -2.05%

COc1ccc(-c2cc3cc(Cl)cc(Cl)c3oc2=O)cc1OC
inactive: [1] -13.6% | [2] -8.6% | [3] -17.8% | [4] -4.85% | [5] -3.25% | [6] -16.1%

Cc1ccc(S(=O)(=O)Oc2c(Cl)cc(Cl)cc2Cl)cc1
inactive: [1] -2.4% | [2] 9.35% | [3] 26.4% | [4] -19.1% | [5] 24.8%

O=C(O)c1nc(-c2ccccc2)[nH]c1C(=O)O
inactive: [1] 20.5% | [2] 5.6% | [3] 12.8% | [4] -15.8% | [5] 30.6%

CCCOC1OC(CS(=O)(=O)O)C(OC(C)=O)C(OC(C)=O)C1OC(C)=O (stereo not drawn)
inactive: [1] 3.25% | [2] 3.1% | [3] 8.4% | [4] 18% | [5] 2.4%

O=C(O)c1ccccc1C(=O)OCC1CCCc2ccccc21 (stereo not drawn)
inactive: [1] 11.7% | [2] 45.7% | [3] 41.5% | [4] -100% | [5] 43.5%

O=C(CCN1CCCCC1)C(O)(c1ccccc1)c1ccccc1
inactive: [1] 19.2% | [2] -2% | [3] 24.7% | [4] -6.05% | [5] -10.4%

COC(=O)c1cc2c(o1)Sc1ccccc1NC2=O
inactive: [1] -4.3% | [2] -29.9% | [3] -12.6% | [4] 3.65% | [5] -8.55%

c1ccc(N=C(Nc2ccccc2)N2CCCCC2)cc1
inactive: [1] -20% | [2] -50.4% | [3] -7.9% | [4] 9.85% | [5] 9.35%

CC1(O)Oc2c(cc(C(C)(C)C)cc2C(C)(C)C)C1=O (stereo not drawn)
inactive: [1] 17.4% | [2] -10.1% | [3] 18.2% | [4] -9% | [5] 23.6%

O=C(/C=C/c1ccccc1)NC(Cc1ccccc1)C(=O)O (stereo not drawn)
inactive: [1] -21% | [2] -11.4% | [3] -8.25% | [4] -5.55% | [5] -14.1%

CC(C)S1=C2C(=O)CC(C)(C)CC2=Nc2ccccc21 (stereo not drawn)
inactive: [1] 7.65% | [2] -0.65% | [3] 2.95% | [4] -1.45%

COc1cccc2c(NCCCCCO[N+](=O)[O-])cc[n+](C)c12
inactive: [1] 25.7% | [2] -24.4% | [3] 9.85% | [4] 8.7% | [5] 16.6%

CCOc1ccc(OCC)c(NC(C)=O)c1
inactive: [1] -1.95% | [2] 4.05% | [3] 3.95% | [4] 5.5% | [5] 13.8%

CCc1ccc(N=Nc2c(F)c(F)c(N(C)C)c(F)c2F)cc1
inactive: [1] -2.4% | [2] 7.7% | [3] 6.85% | [4] 4.1% | [5] 1.05%

O=[N+]([O-])c1ccc(N(CCO)CCO)nc1
inactive: [1] -15.7% | [2] -76.6% | [3] 5.15% | [4] 19.5% | [5] -19.3%

O=C(Nc1ccccc1)Nc1ccccc1C(=O)O
inactive: [1] -5.8% | [2] -22% | [3] -16.4% | [4] -54.6% | [5] -16.2%

C/C(=N\NC(N)=S)c1ccc(/C(C)=N/NC(N)=S)cc1
inactive: [1] -44.6% | [2] -0.25% | [3] 0.8% | [4] -13.2% | [5] -1.2%

O=C(O)CNC(=O)C(Cc1ccccc1)NC(=O)CNC(=O)C(CSC(c1ccccc1)c1ccccc1)NC(=O)C(CSC(c1ccccc1)(c1ccccc1)c1ccccc1)N1C(=O)c2ccccc2C1=O (stereo not drawn)
inactive: [1] 1.5% | [2] 14.1% | [3] -3.7% | [4] -17.9% | [5] -7.05%

COc1cccc(NC(=O)CSc2nnc(-c3ccc(NC(C)=O)cc3)o2)c1
inactive: [1] -29.2% | [2] -15.5% | [3] -15.3% | [4] 6.15% | [5] -25.4%

Clc1ccc(CSC2=NCCN2)cc1Cl
inactive: [1] -17% | [2] -26.4% | [3] -21.9% | [4] -24.4% | [5] -14%

c1ccc2c(c1)C[N+]1(CCCCCC1)C2
inactive: [1] 7% | [2] 6.05% | [3] 11% | [4] -10.3% | [5] 1.05% | [6] 10.7%

O=C(Nc1ccccc1Cl)c1ccc(F)cc1
inactive: [1] -2.25% | [2] -12.2% | [3] 15% | [4] 7.4% | [5] -21.4% | [6] -3.85%
